Assay [1] in a line: antimalarial activity against Dd2 strain (AID 2302;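 active means growth inhibition above 50% at the single 2 µM test dose, taken to imply half-maximal potency below 2 µM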;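 further: 0% = DMSO untreated growth and 100% = chloroquine plus artemisinin killed control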). The following applies: P. falciparum Dd2 in RBCs, LDH growth readout, 72 h; at 2 µM; active compounds read high.
A short description of assay [2]: HepG2 cytotoxicity, primary screen, cytotoxicity control for P. falciparum antimalarial project, cell-based, ATP luminescence (AID 2303;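 active means inhibition above 50%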;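 further: 0% = DMSO wells and 100% = digitonin-killed cells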). The following applies: HepG2 viability, 24-48 h, at 10 µM, active compounds read high.
Assay [3] deals with L-lactate dehydrogenase (Plasmodium falciparum (isolate CDC / Honduras)) (UniProt Q27743). Nature of the assay: PfLDH activity inhibition – cell lysate, 3D7 strain, counter-screen for P. falciparum growth inhibition project (AID 2304).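 Further: 0% = vehicle and 100% = reference inhibitor.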 The following applies: P. falciparum 3D7 crude extract, LDH APAD/NBT absorbance; at 2 µM; active compounds read high. Background: Counterscreens check selectivity or assay interference.
Chain of L-lactate dehydrogenase (Plasmodium falciparum (isolate CDC / Honduras)) (Q27743 whole entry, looked up): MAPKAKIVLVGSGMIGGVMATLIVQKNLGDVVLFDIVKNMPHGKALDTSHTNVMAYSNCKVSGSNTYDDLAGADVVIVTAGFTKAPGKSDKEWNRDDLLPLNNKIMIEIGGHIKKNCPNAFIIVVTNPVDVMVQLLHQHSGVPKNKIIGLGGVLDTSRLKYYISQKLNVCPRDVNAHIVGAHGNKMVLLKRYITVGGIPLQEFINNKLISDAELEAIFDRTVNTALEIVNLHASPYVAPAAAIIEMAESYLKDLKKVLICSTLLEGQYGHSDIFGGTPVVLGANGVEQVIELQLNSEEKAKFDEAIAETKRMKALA

Assay [4] is described as follows: inhibition of 3D7 malaria parasite growth – strain 3D7 (AID 2306).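 Further: 0% = DMSO wells and 100% = chloroquine plus artemisinin control wells.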 Particulars: P. falciparum 3D7 erythrocytic growth, LDH absorbance, 72 h; at 2 µM; active compounds read high.
The target of assay [5] is Calcium-dependent protein kinase 1 (Plasmodium falciparum (isolate 3D7)) (UniProt P62344). Nature of the assay: PfCDPK1 kinase inhibitors, biochemical, TCAMS library (AID 1159585; cut-off not given, nearly all actives have IC50 up to about 0.98 µM;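 further: inhibitors leave more ATP so luminescence rises with inhibition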). Particulars: recombinant PfCDPK1, Kinase-Glo ATP depletion luminescence.
Chain of Calcium-dependent protein kinase 1 (Plasmodium falciparum (isolate 3D7)) (P62344 whole entry, looked up): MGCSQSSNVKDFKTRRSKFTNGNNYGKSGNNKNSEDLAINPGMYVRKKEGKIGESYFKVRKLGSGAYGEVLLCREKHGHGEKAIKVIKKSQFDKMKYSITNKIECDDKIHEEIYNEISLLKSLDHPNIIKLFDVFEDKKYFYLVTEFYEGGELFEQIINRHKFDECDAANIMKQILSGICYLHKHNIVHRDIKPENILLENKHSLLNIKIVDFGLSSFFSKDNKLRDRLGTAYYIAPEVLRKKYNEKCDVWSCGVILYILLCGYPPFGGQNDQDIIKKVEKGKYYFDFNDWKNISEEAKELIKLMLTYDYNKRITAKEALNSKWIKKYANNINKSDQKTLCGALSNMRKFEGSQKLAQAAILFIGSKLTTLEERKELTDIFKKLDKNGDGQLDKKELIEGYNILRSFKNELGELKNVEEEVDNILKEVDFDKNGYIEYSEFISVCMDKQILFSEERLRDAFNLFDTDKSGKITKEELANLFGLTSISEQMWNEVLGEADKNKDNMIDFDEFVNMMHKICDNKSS
The target of assay [6] is Plasmodium falciparum protein kinase 6 (PK6, PF3D7_1337100) (UniProt Q8IDW1). Nature of the assay: PfPK6 kinase inhibitors, biochemical, TCAMS library (AID 1159586). Particulars: recombinant PfPK6, Kinase-Glo ATP depletion luminescence. (Kinase-Glo reads ATP consumption through a luciferase reaction.)
Chain of Plasmodium falciparum protein kinase 6 (PK6, PF3D7_1337100) (Q8IDW1 1-305): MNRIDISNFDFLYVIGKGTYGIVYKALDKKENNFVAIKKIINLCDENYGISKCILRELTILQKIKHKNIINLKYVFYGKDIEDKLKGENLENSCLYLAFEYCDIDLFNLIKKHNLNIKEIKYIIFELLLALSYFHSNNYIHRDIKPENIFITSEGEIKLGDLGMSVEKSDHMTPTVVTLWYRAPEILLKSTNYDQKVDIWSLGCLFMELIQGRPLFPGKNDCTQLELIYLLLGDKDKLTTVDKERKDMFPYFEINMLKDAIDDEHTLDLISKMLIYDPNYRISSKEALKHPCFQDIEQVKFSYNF
Assay [7] concerns the target Protein kinase 7 (PK7), Plasmodium falciparum 3D7 (PF3D7_0213400) (UniProt Q7YTF7). Nature of the assay: inhibition of Plasmodium PK7 catalytic activity – biochemical, TCAMS antimalarial set, Kinase-Glo luminescence (AID 1159587). Particulars: recombinant PfPK7, Kinase-Glo ATP depletion luminescence.
Assay [8] addresses Calcium-dependent protein kinase 4 (Plasmodium falciparum (isolate 3D7)) (UniProt Q8IBS5). Nature of the assay: PfCDPK4 kinase inhibitors, biochemical, TCAMS library (AID 1159588; cut-off not given, nearly all actives have IC50 up to about 0.91 µM). The following applies: recombinant PfCDPK4, Kinase-Glo ATP depletion luminescence.

A number with no mark means an inactive call. For some assays here: Measured potencies and affinities stand elsewhere. Activity calls are given as the source filed them. Unless noted, how the calls were made is not given here.

Chain of Protein kinase 7 (PK7), Plasmodium falciparum 3D7 (PF3D7_0213400) (Q7YTF7 1-343): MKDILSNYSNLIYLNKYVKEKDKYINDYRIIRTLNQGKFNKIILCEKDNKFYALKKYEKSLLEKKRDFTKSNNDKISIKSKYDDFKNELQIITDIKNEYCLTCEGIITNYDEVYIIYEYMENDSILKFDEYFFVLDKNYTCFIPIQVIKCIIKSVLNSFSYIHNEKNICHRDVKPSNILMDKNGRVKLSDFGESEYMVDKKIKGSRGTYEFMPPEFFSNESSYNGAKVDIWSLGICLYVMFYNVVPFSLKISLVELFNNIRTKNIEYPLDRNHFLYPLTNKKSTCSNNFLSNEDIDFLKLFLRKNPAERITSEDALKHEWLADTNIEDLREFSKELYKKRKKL
Chain of Calcium-dependent protein kinase 4 (Plasmodium falciparum (isolate 3D7)) (Q8IBS5 whole entry, looked up): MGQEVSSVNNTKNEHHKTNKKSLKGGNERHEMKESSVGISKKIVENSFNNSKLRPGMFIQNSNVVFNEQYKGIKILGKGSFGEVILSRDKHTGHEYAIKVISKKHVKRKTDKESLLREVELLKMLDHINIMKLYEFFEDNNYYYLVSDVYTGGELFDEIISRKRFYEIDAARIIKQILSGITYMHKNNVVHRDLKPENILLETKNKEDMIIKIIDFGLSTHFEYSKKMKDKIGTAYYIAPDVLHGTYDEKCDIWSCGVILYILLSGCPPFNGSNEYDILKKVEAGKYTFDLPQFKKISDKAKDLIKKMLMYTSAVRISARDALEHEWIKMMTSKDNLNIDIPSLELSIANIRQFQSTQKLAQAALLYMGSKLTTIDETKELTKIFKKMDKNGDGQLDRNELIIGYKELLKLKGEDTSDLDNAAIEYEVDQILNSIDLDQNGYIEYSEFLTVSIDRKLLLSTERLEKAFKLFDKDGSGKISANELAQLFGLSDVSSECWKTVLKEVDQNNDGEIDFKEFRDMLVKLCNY

Broadly, the inhibition is the relative decrease from the control value, in per cent. On to `COCCCNC(=S)NN=C(C)c1ccccn1`, for which the growth inhibition is 99% (active) in assay [1] and 100% (active) in assay [4]. The inhibition in assay [2] is 55% (active); in assay [3], 3%. Further, the outcome in assay [5], in assay [6], in assay [7] and in assay [8] was inactive.
Take `N#Cc1ccc(C2CCN(CC[C@H](N)Cc3ccc(Cl)s3)CC2)cc1`: the growth inhibition is 30% in assay [1] and 92% (active) in assay [4]. Moreover, the inhibition in assay [2] was 31%; in assay [3] it was 6%. Also, the outcome in assay [5], in assay [6], in assay [7] and in assay [8] was inactive.
In the case of `COc1ccc(CCNCCCCCCNCCCc2ccc(Cl)cc2)cc1OC`, the values for the growth inhibition in assay [1] and in assay [4] were 2% and 96% (active), respectively. For the same compound, the inhibition in assay [2] is 36%; in assay [3] it was 1%. Also, the outcome in assay [5], in assay [6], in assay [7] and in assay [8] was inactive.
Consider `O=C(Nc1ccc(I)cc1)Nc1ccc(Cn2ncc(N3CCCNCC3)c(Cl)c2=O)cc1`, for which the growth inhibition in assay [1] was 30%; in assay [4], 86% (active). The inhibition in assay [2] was 35%; in assay [3] it was 0%. Also, the outcome in assay [5], in assay [6], in assay [7] and in assay [8] was inactive.
For the compound `c1ccc(CCNc2nc(NCC(c3ccccc3)c3ccccc3)c3[nH]cnc3n2)cc1`, the figures for the growth inhibition in assay [1] and in assay [4] were 95% (active) and 100% (active), respectively. Further, the figures for the inhibition in assay [2] and in assay [3] were 9% and -1%, respectively. Further, the outcome in assay [5], in assay [6], in assay [7] and in assay [8] was inactive.
`Cc1cc(CNCCCCCCNCc2cccc([N+](=O)[O-])c2)ccc1O`: the growth inhibition in assay [1] was -1%; in assay [4], 90% (active). Moreover, the inhibition in assay [2] was 13%; in assay [3], -8%. Besides, the result in assay [5], in assay [6], in assay [7] and in assay [8] was inactive.
Turning to `COc1ccc(-c2ccc(NC(=O)c3ccc(C#N)cc3)cc2)cc1CN1CCCN(C)CC1`, the figures for the growth inhibition in assay [1] and in assay [4] were 75% (active) and 99% (active), respectively. Further, the inhibition in assay [2] is 27%; in assay [3] it was -3%. Moreover, the result in assay [5], in assay [6], in assay [7] and in assay [8] was inactive.
`CCN(CCCN1CCCCC1)c1cc(C)nc(Nc2ccc(C)cc2C)n1`: the growth inhibition is 35% in assay [1] and 91% (active) in assay [4]. For the same compound, the inhibition was 33% in assay [2] and 6% in assay [3]. In addition, the outcome in assay [5], in assay [6], in assay [7] and in assay [8] was inactive.
With `Cc1cc(N[C@@H](Cc2ccccc2)C(=O)NCCOc2ccccc2)nc(NCc2ccccc2C)n1`, the growth inhibition in assay [1] was 80% (active); in assay [4] it was 100% (active). The inhibition in assay [2] is 32%; in assay [3], -3%. In addition, the outcome in assay [5], in assay [6], in assay [7] and in assay [8] was inactive.
Consider `CCCC(C)N(Cc1ccc(C(C)(C)C)cc1)C(=O)c1cccc(OC)c1` (configuration not stated), for which the growth inhibition in assay [1] was 89% (active); in assay [4], 100% (active). Moreover, the inhibition in assay [2] is 9%; in assay [3], 1%. The result in assay [5], in assay [6], in assay [7] and in assay [8] was inactive.
For the compound `Cc1cc(OCCCN=C(N)c2ccc3ccccc3c2)c(C(C)C)cc1Cl`, the growth inhibition in assay [1] is 10%; in assay [4] it was 95% (active). Also, the inhibition in assay [2] was 89% (active); in assay [3] it was 2%. Also, the outcome in assay [5], in assay [6], in assay [7] and in assay [8] was inactive.
`c1ccc(-c2[nH]c3ccccc3c2CN2CCC(N3CCCCC3)CC2)nc1`: the growth inhibition was 82% (active) in assay [1] and 101% (active) in assay [4]. The inhibition in assay [2] was 13%; in assay [3], -3%. For the same compound, the outcome in assay [5], in assay [6], in assay [7] and in assay [8] was inactive.
Take `CCn1c(Sc2ccc([N+](=O)[O-])c(C#N)c2)nnc1-c1cccc(Cl)c1`: the growth inhibition was 22% in assay [1] and 89% (active) in assay [4]. For the same compound, the inhibition in assay [2] was 8%; in assay [3] it was 2%. The outcome in assay [5], in assay [6], in assay [7] and in assay [8] was inactive.
On to `CN1CCC(NCc2cccc(-c3ccc(S(=O)(=O)NCCN4CCCC4)c(F)c3)c2)CC1`, for which the figures for the growth inhibition in assay [1] and in assay [4] were -4% and 91% (active), respectively. The inhibition in assay [2] was 14%; in assay [3], 2%. In addition, the outcome in assay [5], in assay [6], in assay [7] and in assay [8] was inactive.
Regarding `Cc1cc2nc(-c3cc(Br)ccc3O)c(-c3cc(Br)ccc3O)nc2cc1C`, the growth inhibition is 12% in assay [1] and 96% (active) in assay [4]. Also, the inhibition is 2% in assay [2] and -1% in assay [3]. In addition, the result in assay [5], in assay [6], in assay [7] and in assay [8] was inactive.
Regarding `Cc1nc(Nc2ccc(F)cc2)nc(N2CCc3ccccc3C2C)c1CO` (configuration not stated), the growth inhibition in assay [1] is 95% (active); in assay [4], 101% (active). For the same compound, the inhibition is -9% in assay [2] and -4% in assay [3]. The result in assay [5], in assay [6], in assay [7] and in assay [8] was inactive.
As for `O=C(Nc1ccsc1C(=O)NC1CCCCC1)c1ccc(F)cc1`, the growth inhibition in assay [1] was 11%; in assay [4] it was 86% (active). Also, the inhibition in assay [2] is 3%; in assay [3], 6%. Also, the result in assay [5], in assay [6], in assay [7] and in assay [8] was inactive.
Take `Cc1cc(NN=Cc2ccccc2F)c2cc(C(F)(F)F)ccc2n1`: the growth inhibition in assay [1] is 67% (active); in assay [4], 102% (active). The figures for the inhibition in assay [2] and in assay [3] were 5% and 2%, respectively. The outcome in assay [5], in assay [6], in assay [7] and in assay [8] was inactive.
Consider `Cc1cc(N[C@@H](Cc2ccccc2)C(=O)NC2CCCC2)nc(NCCOc2ccccc2)n1`, for which the growth inhibition in assay [1] was 48%; in assay [4], 98% (active). Besides, the inhibition in assay [2] is 40%; in assay [3], 0%. The outcome in assay [5], in assay [6], in assay [7] and in assay [8] was inactive.

The record behind these values is PubChem BioAssay.
